PubChem BioAssay (NCATS)
Calls of active or inactive are those of the source. Calls follow the shape of the dose curve; as a rule, active = well fitted inhibition curve with a large enough effect; inconclusive = small, poorly fitted or top-dose-only effect; inactive = flat fitted curve, though single readings scatter.

Molecular target: ATP-dependent DNA helicase Q1 (Homo sapiens) (UniProt P46063)
Test: qHTS Validation Assay for Inhibitors of RecQ-Like Dna Helicase 1 (RECQ1) (AID 2353);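 as to activity change, negative = inhibition: plate controls were DMSO vehicle for no effect and enzyme-free control for full effect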
Conditions: recombinant RECQ1 helicase DNA unwinding assay; series mostly up to 25.6 µM; activity change, negative = inhibition: at the top concentration
Method in brief: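 50 nM RECQ1T1 preincubated 15 min with compound in Tris pH 8.0 buffer with MgCl2, DTT, Tween-20 and 2.5 ug/ml poly(dI-dC); started with 200 nM TAMRA/BHQ-2 forked duplex and 2 mM ATP. Unwinding read as fluorescence (525/598 nm), two reads 2 h apart.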
Potency is read from the fitted curve at half-maximal effect.

ATP-dependent DNA helicase Q1 (Homo sapiens), sequence (P46063 whole entry, looked up): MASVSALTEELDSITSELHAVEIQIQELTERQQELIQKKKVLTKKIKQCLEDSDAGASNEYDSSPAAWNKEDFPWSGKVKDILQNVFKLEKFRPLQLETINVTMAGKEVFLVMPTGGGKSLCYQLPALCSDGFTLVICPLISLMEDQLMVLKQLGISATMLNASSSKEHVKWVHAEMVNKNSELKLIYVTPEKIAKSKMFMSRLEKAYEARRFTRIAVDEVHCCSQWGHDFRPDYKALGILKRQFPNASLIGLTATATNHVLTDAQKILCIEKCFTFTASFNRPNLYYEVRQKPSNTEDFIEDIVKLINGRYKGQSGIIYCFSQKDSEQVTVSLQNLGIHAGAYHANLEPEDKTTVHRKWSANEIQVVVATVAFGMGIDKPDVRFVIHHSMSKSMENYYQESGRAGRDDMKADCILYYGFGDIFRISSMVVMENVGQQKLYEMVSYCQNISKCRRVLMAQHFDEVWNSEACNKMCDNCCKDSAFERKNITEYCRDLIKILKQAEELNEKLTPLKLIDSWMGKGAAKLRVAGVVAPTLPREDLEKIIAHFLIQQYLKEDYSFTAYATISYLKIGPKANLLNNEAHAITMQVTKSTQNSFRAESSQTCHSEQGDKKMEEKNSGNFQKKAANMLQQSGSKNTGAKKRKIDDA

SMILES	activity change, negative = inhibition	Potency
CN1[C@@H](CC(=O)c2ccccc2)CCC[C@H]1C[C@H](O)c1ccccc1	1.25% (inactive)	–
Cc1ccc(C(=O)O[C@H](C(=O)O)[C@@H](OC(=O)c2ccc(C)cc2)C(=O)O)cc1 (tested in a mixture with another compound)	3.24% (inactive)	–
CC(C)(C)NCC(O)COc1nsnc1N1CCOCC1 (centres undefined)	-6.6% (inactive)	–
OCC1O[C@H](O)C(Cl)C(O)C1O (some centres undefined)	-0.499% (inactive)	–
NCCCCC(=O)O	-3.81% (inactive)	–
O=C(O)CC1CCCc2ccccc2C1O (centres undefined)	3.19% (inactive)	–
S=C(S)OC1CC2CC1C1CCCC21 (centres undefined)	-1.48% (inactive)	–
CC(=O)N[C@H](C(=O)O)C(C)(C)SN=O	-0.542% (inactive)	–
CC1CN(S(=O)(=O)c2cccc3cnccc23)CCN1 (centres undefined)	3.13% (inactive)	–
CO/N=C(\C(=O)N[C@@H]1C(=O)N2C(C(=O)O)=C(COC(C)=O)CS[C@H]12)c1csc(N)n1 (stereo in doubt)	–	10 µM (active)
CCCCCCCCCCCCCCCC(=O)NCC(COP(=O)([O-])OCC[N+](C)(C)C)OCC (centres undefined)	-6% (inactive)	–
N=C(N)SCCc1ccc(CCSC(=N)N)cc1	9.03% (inactive)	–
CN1CCC[C@H]1c1cccnc1	-3.05% (inactive)	–
C=CC(N)CCC(=O)O (centres undefined)	-7.34% (inactive)	–
COc1cc(C(O)CO)ccc1OS(=O)(=O)O (centres undefined)	-3.01% (inactive)	–
c1ccc(-c2ccccn2)nc1	-5.18% (inactive)	–
O=c1[nH]c2cc([N+](=O)[O-])c([N+](=O)[O-])cc2[nH]c1=O	2.13% (inactive)	–
O=C(O)[C@@H]1C[C@@H](C(=O)O)N1	-5.65% (inactive)	–
Cn1c(=O)c2[nH]c(-c3ccccc3)nc2n(C)c1=O	3.28% (inactive)	–
